Here are results for 19 compounds from PubChem BioAssay (NCATS).

Molecules are shown by their SMILES. Results filed as inconclusive are left out. Unmarked numbers belong to inactive results. The source made the active and inactive calls. Calls follow the shape of the dose curve; as a rule, active = well fitted curve in the direction sought with a large enough effect; inconclusive = small, poorly fitted or top-dose-only effect, or another doubt; inactive = no such curve, though single readings can be large; an effect the other way counts as inactive or inconclusive.

Assay [1] deals with Rap guanine nucleotide exchange factor 3 (Homo sapiens) (UniProt O95398). The assay can be described thus: Confirmatory qHTS for antagonist of cAMP-regulated guanine nucleotide exchange factor 3 (EPAC1) (AID 1645880). Also: nearly all actives have a fitted effect of over 55% in size. Also: potency is read from the fitted curve at half-maximal effect. In outline:
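Released BODIPY-GDP fluoresces less than Rap1-bound BODIPY-GDP; the signal is followed at 480/540 nm at 5-min intervals over 30 min, after 5 min at room temperature. Reactions contain 100 nM EPAC1, 250 nM RAP1B-BODIPY-GDP and 50 uM GDP; results are normalized to ATA and DMSO.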
Background: qHTS replaces the single test concentration by a dilution series.

The target is the same in assay [2]. The assay is described as follows: Confirmatory qHTS for agonist of cAMP-regulated guanine nucleotide exchange factor 3 (EPAC1) (AID 1645881). Also: nearly all actives have a fitted effect of over 75% in size. Also: potency is read from the fitted curve at half-maximal effect.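 As to activation: EPAC1 catalysed release of BODIPY-GDP from Rap1B seen as fluorescence loss; 100% = effect of cAMP agonist control.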
The target of assay [3] is Rap guanine nucleotide exchange factor 4 (Homo sapiens) (UniProt Q8WZA2). The assay is described as follows: Confirmatory qHTS for agonist of cAMP-regulated guanine nucleotide exchange factor 4 (EPAC2) (AID 1645884).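 Also: nucleotide exchange releases bodipy-GDP from Rap1 and this lowers its fluorescence; nearly all actives have a fitted effect of over 65% in size.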 Also: potency is read from the fitted curve at half-maximal effect. As to activation: % is scaled to controls: 0 for no effect and ±100 for the full control effect.
Chain of Rap guanine nucleotide exchange factor 4 (Homo sapiens) (Q8WZA2 whole entry, looked up): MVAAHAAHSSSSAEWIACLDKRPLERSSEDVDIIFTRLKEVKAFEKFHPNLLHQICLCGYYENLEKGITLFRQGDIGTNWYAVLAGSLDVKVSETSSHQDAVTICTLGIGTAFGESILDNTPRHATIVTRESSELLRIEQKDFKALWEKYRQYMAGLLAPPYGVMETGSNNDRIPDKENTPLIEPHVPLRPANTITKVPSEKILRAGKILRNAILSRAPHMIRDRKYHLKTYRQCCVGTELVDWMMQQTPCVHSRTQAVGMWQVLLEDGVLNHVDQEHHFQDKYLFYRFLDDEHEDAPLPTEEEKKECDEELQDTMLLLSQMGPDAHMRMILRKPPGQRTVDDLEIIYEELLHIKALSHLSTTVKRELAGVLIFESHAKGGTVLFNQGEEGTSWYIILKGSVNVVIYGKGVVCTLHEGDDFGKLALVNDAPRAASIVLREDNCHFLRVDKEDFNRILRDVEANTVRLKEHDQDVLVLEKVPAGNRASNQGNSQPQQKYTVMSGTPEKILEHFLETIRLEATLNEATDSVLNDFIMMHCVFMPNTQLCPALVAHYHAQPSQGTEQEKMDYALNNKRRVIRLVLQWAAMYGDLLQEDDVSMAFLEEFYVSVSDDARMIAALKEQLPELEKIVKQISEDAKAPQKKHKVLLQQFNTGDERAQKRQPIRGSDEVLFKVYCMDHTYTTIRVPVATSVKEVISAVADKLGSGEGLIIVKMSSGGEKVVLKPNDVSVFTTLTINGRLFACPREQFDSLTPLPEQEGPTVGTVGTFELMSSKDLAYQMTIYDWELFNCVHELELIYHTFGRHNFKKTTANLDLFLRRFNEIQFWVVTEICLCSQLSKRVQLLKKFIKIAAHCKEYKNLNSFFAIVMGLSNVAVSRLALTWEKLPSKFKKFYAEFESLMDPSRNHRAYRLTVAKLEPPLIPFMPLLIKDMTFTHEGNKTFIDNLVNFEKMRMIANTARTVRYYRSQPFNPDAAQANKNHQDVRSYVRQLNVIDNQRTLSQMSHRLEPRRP
Assay [4] has the same target. The assay is described as follows: Confirmatory qHTS for antagonist of cAMP-regulated guanine nucleotide exchange factor 4 (EPAC2) (AID 1645885). Also: nearly all actives have a fitted effect of over 25% in size. Also: potency is read from the fitted curve at half-maximal effect. As to activity change, negative = inhibition: % is scaled to controls: 0 for no effect and ±100 for the full control effect.
Assay [5] concerns the target Rap guanine nucleotide exchange factor 3 (Homo sapiens) (UniProt O95398). The assay is described as follows: Counterscreen qHTS for antagonist of cAMP-regulated guanine nucleotide exchange factor 3 (EPAC1) (AID 1645888). Also: % of control where 0% means no effect. In outline:
(§1)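 Rap1B-BODIPY-GDP 250 nM + GDP 50 uM; cpds 7-pt, final 9.74 nM–152 uM (activator mode) or from 7.32 nM upwards (inhibitor mode); RT; FI 480/540 nm at 5 and 30 min, then ± cAMP, reread.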
A general note: Counterscreens check selectivity or assay interference.

For assay [6] the target is unchanged. The assay can be described thus: Counterscreen qHTS for agonist of cAMP-regulated guanine nucleotide exchange factor 3 (EPAC1) (AID 1645889). Also: nearly all actives have a fitted effect of over 40% in size. Also: potency is read from the fitted curve at half-maximal effect. As to activation: % of control where 0% means no effect. In outline:
as §1

Chain of Rap guanine nucleotide exchange factor 3 (Homo sapiens) (O95398 whole entry, looked up): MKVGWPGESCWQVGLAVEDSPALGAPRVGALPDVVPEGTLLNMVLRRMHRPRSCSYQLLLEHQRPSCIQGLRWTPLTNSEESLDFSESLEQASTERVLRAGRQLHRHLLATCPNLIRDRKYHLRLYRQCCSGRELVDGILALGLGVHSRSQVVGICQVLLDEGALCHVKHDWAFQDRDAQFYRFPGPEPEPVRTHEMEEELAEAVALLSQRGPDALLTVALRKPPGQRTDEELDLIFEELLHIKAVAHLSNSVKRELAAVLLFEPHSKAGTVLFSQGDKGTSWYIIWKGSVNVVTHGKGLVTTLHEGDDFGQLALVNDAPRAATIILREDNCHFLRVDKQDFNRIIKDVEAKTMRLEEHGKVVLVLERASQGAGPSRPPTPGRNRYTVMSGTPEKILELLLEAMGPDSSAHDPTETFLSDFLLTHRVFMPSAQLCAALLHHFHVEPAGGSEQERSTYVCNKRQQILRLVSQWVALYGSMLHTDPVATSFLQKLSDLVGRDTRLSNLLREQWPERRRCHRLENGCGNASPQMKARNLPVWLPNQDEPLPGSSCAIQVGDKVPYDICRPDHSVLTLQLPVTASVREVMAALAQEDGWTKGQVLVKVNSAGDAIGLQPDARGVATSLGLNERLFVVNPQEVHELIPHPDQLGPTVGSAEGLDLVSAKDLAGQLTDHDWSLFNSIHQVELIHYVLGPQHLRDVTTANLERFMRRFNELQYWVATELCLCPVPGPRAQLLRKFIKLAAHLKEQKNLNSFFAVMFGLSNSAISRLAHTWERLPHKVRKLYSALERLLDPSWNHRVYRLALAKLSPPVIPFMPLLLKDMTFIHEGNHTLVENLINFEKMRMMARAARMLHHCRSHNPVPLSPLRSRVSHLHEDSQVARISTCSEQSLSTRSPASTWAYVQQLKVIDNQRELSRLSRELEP

With `COC(=O)CC1(C(=O)OC)Oc2ccc(Br)cc2C(=O)N1c1cc(Cl)cc(Cl)c1` (centres undefined), the Potency result in assay [1] and in assay [2] was “inactive” throughout. In assay [3], the activation was 5.41% [at 17.1 µM, percent relative to cAMP agonist control]. Moreover, the Potency in assay [4] is 2.13 µM (active); in assay [6] it was 0.0282 µM (active). Moreover, the activity change, negative = inhibition in assay [5] is -4.58% [at 30.8 µM].
With `Cc1ccc(NC(=O)c2ccc(CN3CC(=O)N4CCCCC4C3=O)cc2)c(C)c1` (centres undefined), the Potency result in assay [1], in assay [2], in assay [3], in assay [4], in assay [5] and in assay [6] was “inactive” in each case.
As for `COC(=O)c1scc(C#N)c1N/N=C(\C#N)S(=O)(=O)c1ccc(Cl)cc1`, the Potency in assay [1] was 47.8 µM (active). In addition, the Potency result in assay [2], in assay [3], in assay [4], in assay [5] and in assay [6] was “inactive” in each case.
For the compound `CC(C)(C)c1cc(-c2csc(Nc3ccccc3)[n+]2Cc2ccc(C(=O)O)cc2)cc(C(C)(C)C)c1O`, the Potency in assay [1] was 67.5 µM (active); in assay [4], 84.9 µM (active). For the same compound, the Potency result in assay [2], in assay [3], in assay [5] and in assay [6] was “inactive” in each case.
With `N#C/C(=C\c1cn(Cc2ccc(C#N)cc2)c2ccccc12)C(=O)NCc1cccs1`, the Potency result in assay [1], in assay [2] and in assay [4] was “inactive” each time. The activation in assay [3] was 8.48% [at 17.1 µM, percent relative to cAMP agonist control]; in assay [6] it was 15.9% [at 30.8 µM]. The activity change, negative = inhibition in assay [5] was 7.4% [at 30.8 µM].
Take `CC(=O)c1ccc(N2CCN(C(=O)C3CCCN(S(=O)(=O)c4c(C)[nH]c(=O)[nH]c4=O)C3)CC2)cc1` (centres undefined): the Potency entry in assay [1], in assay [2], in assay [3], in assay [4], in assay [5] and in assay [6] was “inactive” throughout.
Consider `CC1CCCCN1C(=O)COC(=O)c1cc([N+](=O)[O-])ccc1N1CCOCC1` (centres undefined), for which the Potency entry in assay [1], in assay [2], in assay [3], in assay [4], in assay [5] and in assay [6] was “inactive” throughout.
On to `CC(=O)CCc1oc2ccc(C)cc2c1-c1ccc(C)o1`, for which the Potency result in assay [1], in assay [2] and in assay [4] was “inactive” each time. Besides, the activation was 9.77% [at 17.1 µM, percent relative to cAMP agonist control] in assay [3] and 31.9% [at 30.8 µM] in assay [6]. The activity change, negative = inhibition in assay [5] was -33.7% [at 30.8 µM].
As to `COc1ccc(/C=C/C(=O)NC2CCS(=O)(=O)C2)cc1` (centres undefined), the Potency entry in assay [1], in assay [2], in assay [3], in assay [4], in assay [5] and in assay [6] was “inactive” in each case.
With `COc1ccc(N2CCN(C(=O)c3cc(C)on3)CC2)cc1`, the Potency result in assay [1], in assay [2], in assay [3], in assay [4], in assay [5] and in assay [6] was “inactive” in each case.
`Cc1cccc(NC(=S)NC(=O)/C=C/c2ccco2)c1`: the Potency in assay [1] was 75.7 µM (active). Besides, the Potency entry in assay [2], in assay [3], in assay [4], in assay [5] and in assay [6] was “inactive” each time.
On to `CCN(CC)CCn1c2c(c(SCC(=O)NCc3ccccc3)nc1=O)CCCC2`, for which the Potency result in assay [1], in assay [2], in assay [3], in assay [4], in assay [5] and in assay [6] was “inactive” throughout.
`CC(=O)Nc1nc(C)c(Oc2ccc(Cl)cc2Cl)c(=O)[nH]1`: the Potency result in assay [1], in assay [2] and in assay [4] was “inactive” in each case. Moreover, the activation in assay [3] is 0% [at 17.1 µM, percent relative to cAMP agonist control]; in assay [6], 7.36% [at 30.8 µM]. Moreover, the activity change, negative = inhibition in assay [5] is -5.48% [at 30.8 µM].
Regarding `CC1(C(=O)NS(=O)(=O)c2ccc(Cl)s2)CCN1C(=O)C1(c2ccc(Cl)cc2)CCC1` (centres undefined), the Potency in assay [1] was 9.53 µM (active); in assay [4] it was 8.49 µM (active). Further, the Potency result in assay [2], in assay [3], in assay [5] and in assay [6] was “inactive” each time.
As to `CCCCNC(=O)c1ccc2nc(-c3ccco3)c(-c3ccco3)nc2c1`, the Potency in assay [1] is 7.94 µM (active). In addition, the Potency result in assay [2] and in assay [4] was “inactive” each time. The activation in assay [3] is 3.07% [at 17.1 µM, percent relative to cAMP agonist control]; in assay [6], 11.8% [at 30.8 µM]. The activity change, negative = inhibition in assay [5] was -2.83% [at 30.8 µM].
`N#Cc1cc(C(=O)c2cc(F)ccc2O)cn(-c2nccs2)c1=O`: the Potency result in assay [1], in assay [4] and in assay [5] was “inactive” each time. The Potency is 100 µM (active) in assay [2], 112 µM (active) in assay [3] and 39.8 µM (active) in assay [6].
Take `COc1ccccc1/C=C1\SC(=S)N(NS(=O)(=O)c2ccc(C)cc2)C1=O`: the Potency in assay [1] is 12.6 µM (active). Moreover, the Potency entry in assay [2] and in assay [4] was “inactive” in each case. Besides, the activation was 1.14% [at 17.1 µM, percent relative to cAMP agonist control] in assay [3] and -16.6% [at 30.8 µM] in assay [6]. For the same compound, the activity change, negative = inhibition in assay [5] is 2.6% [at 30.8 µM].
As for `CCCc1nn2c(=O)cc(COC(=O)c3cccc(NC(=O)CCc4ccccc4)c3)nc2s1`, the Potency result in assay [1], in assay [2], in assay [3], in assay [4], in assay [5] and in assay [6] was “inactive” in each case.
For the compound `CC(OC(=O)c1nn(C)c(=O)c2ccccc12)C(=O)NC1CCCCC1C` (centres undefined), the Potency result in assay [1], in assay [2], in assay [3], in assay [4], in assay [5] and in assay [6] was “inactive” in each case.
